Assay [1] in a line: growth inhibition of DIPG glioma cells, dose response, cell-based, SU-DIPG-XVII, MIPE5.0, CellTiter-Glo, qHTS (AID 1347060).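 On AC50: cells exposed to compound for 48 hours before viability readout.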 The settings on record: SU-DIPG-XVII viability, CellTiter-Glo ATP luminescence.
The nature of assay [2]: growth inhibition of DIPG glioma cells, dose response, cell-based, SU-DIPG-XIII, MIPE5.0, CellTiter-Glo, qHTS (AID 1347064; cut-off not given, nearly all actives have AC50 up to about 23 µM;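 on AC50: cells exposed to compound for 48 hours before the viability read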). The settings on record: SU-DIPG-XIII viability, CellTiter-Glo ATP luminescence.
Assay [3] can be described thus: viability loss in pontine glioma line – cell-based, SU-DIPG-XXV, MIPE5.0, CellTiter-Glo, qHTS, dose response (AID 1347065).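 Further: cells exposed to compound for 48 hours before ATP readout.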 The settings on record: CellTiter-Glo ATP luminescence.
Assay [4] is described as follows: JHH-DIPG-1 glioma cell viability, MIPE5.0 library, CellTiter-Glo luminescence, qHTS (AID 1347067).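 Further: cells exposed to compound for 48 hours before readout.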 The settings on record: JHH-DIPG-1 glioma viability, CellTiter-Glo ATP luminescence.
Assay [5] in a line: SU-DIPG-XXV glioma cell viability, MIPE5.0 library, qHTS (AID 1347068; cut-off not given, nearly all actives have IC50 up to about 30 µM;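 on IC50: cells exposed to compound for 48 hours before viability readout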).

The structures appear in SMILES notation. Records with an inconclusive call do not appear. The source made the active and inactive calls. Unless noted, cut-off not given; nearly all actives show AC50 up to about 26 µM.

As to `CC(C)(C)C(=O)N1N=CC[C@H]1c1ccccc1`, the call in assay [1], in assay [2], in assay [3], in assay [4] and in assay [5] was inactive.
Take `C=CC(=O)N1CC[C@@H](Oc2nc(Nc3ccc(N4CCC(N5CCN(C)CC5)CC4)cc3)c(C(N)=O)nc2CC)C1`: the AC50 in assay [1] is 1150 nM (active); in assay [2], 811 nM (active); in assay [3], 910 nM (active); in assay [4], 2290 nM (active). Also, the IC50 in assay [5] was 4560 nM (active).
On to `N#Cc1ccc(N(Cc2ccc(Br)cc2)n2cnnc2)cc1`, for which the result in assay [1], in assay [2], in assay [3], in assay [4] and in assay [5] was inactive.
Turning to `COc1cc(OC)c(/C=C/S(=O)(=O)Cc2ccc(OC)c(OP(=O)(O)O)c2)c(OC)c1`, the AC50 was 41.7 nM (active) in assay [1], 41.7 nM (active) in assay [2], 74.2 nM (active) in assay [3] and 59 nM (active) in assay [4]. Besides, the IC50 in assay [5] is 74.2 nM (active).
Regarding `O=C([C@@H](Cc1cccc(C(F)(F)F)c1)NS(=O)(=O)c1cc(F)c2c(c1)CCNC2)N1CCCC1`, the compound was called inactive in assay [1], in assay [2], in assay [3], in assay [4] and in assay [5].
On to `C[C@H](CN(C)C)Oc1nc(Nc2cc3cccc(Cl)c3cn2)cnc1C#N`, for which the AC50 in assay [1] is 16600 nM (active); in assay [2], 13200 nM (active); in assay [3] it was 16600 nM (active); in assay [4], 8330 nM (active). The result in assay [5] was inactive.
For the compound `COC(=O)N1CC2(CC2)C[C@H](C(=O)NO)[C@H]1C(=O)N1CCN(c2ccccc2)CC1`, the call in assay [1], in assay [2], in assay [3], in assay [4] and in assay [5] was inactive.
For the compound `COc1cc(N2CCC(O)CC2)ccc1Nc1cc(Nc2ccccc2S(=O)(=O)C(C)C)c2cc[nH]c2n1`, the AC50 in assay [1] is 23500 nM (active); in assay [2], 10500 nM (active); in assay [3], 7420 nM (active); in assay [4] it was 16600 nM (active). In addition, in assay [5], the outcome was inactive.
`Cc1[nH]cnc1CN1CCN(C(=O)N[C@@H](CC(C)C)C(=O)O)[C@@H](Cc2ccccc2)C1=O`: the result in assay [1], in assay [2], in assay [3], in assay [4] and in assay [5] was inactive.
On to `CNC(=O)Cn1cc(-c2ccc3c(c2)C(F)CC32NC(=O)N(CC(=O)N(Cc3ccc(F)cc3)[C@@H](C)C(F)(F)F)C2=O)cn1` (stereo not given in full), for which the result in assay [1], in assay [2], in assay [3], in assay [4] and in assay [5] was inactive.
As for `CCN1C(=O)N2Cc3cc(OC)cc(OC)c3[C@@H](C)C=C2C12CCN(Cc1cc(C)cc(C)c1)CC2`, the half-maximal activity concentration (AC50) in assay [1] was 20900 nM (active); in assay [2], 18600 nM (active); in assay [3], 14800 nM (active); in assay [4] it was 18600 nM (active). In assay [5], the IC50 was 20900 nM (active).
As to `CC(C)N(CCCNC(=O)Nc1ccc(C(C)(C)C)cc1)C[C@H]1O[C@@H](n2ccc3c(N)ncnc32)[C@H](O)[C@@H]1O`, the outcome in assay [1], in assay [2], in assay [3], in assay [4] and in assay [5] was inactive.
Consider `Nc1cc(C(F)(F)F)c(-c2nc(N3CCOCC3)nc(N3CCOCC3)n2)cn1`, for which the AC50 in assay [1] was 2350 nM (active); in assay [2], 3720 nM (active); in assay [3], 742 nM (active); in assay [4] it was 2350 nM (active). The IC50 in assay [5] is 1860 nM (active).
Turning to `COc1cc2c3c(n(CCCNCCO)c(=O)c2cc1OC)-c1cc2c(cc1C3=O)OCO2`, the concentration at half-maximal activity (AC50) in assay [1] is 105 nM (active); in assay [2] it was 2950 nM (active); in assay [3], 4680 nM (active); in assay [4], 2630 nM (active). Moreover, the IC50 in assay [5] was 9340 nM (active).
The corresponding values for `COc1cc(N2CCC(N3CCN(C)CC3)CC2)ccc1Nc1ncc(Cl)c(Nc2ccccc2P(C)(C)=O)n1` are 105 nM (active), 332 nM (active), 186 nM (active), 1180 nM (active) and 1050 nM (active).
Take `CN1C(=O)N[C@@H](Cc2c[nH]c3c(Cl)cccc23)C1=O`: the outcome in assay [1], in assay [2], in assay [3], in assay [4] and in assay [5] was inactive.
As for `O=C1Cc2cc(C(=O)NC3C[C@H]4CC[C@@H](C3)N4S(=O)(=O)CC3CCN(CCCC(F)(F)F)CC3)c(Cl)cc2N1` (stereo not given in full), the compound was called inactive in assay [1], in assay [2], in assay [3], in assay [4] and in assay [5].
As to `NC(CC1c2ccccc2Oc2ccccc21)(C(=O)O)C1CC1C(=O)O` (stereo not given), the compound was called inactive in assay [1], in assay [2], in assay [3], in assay [4] and in assay [5].
As to `CCN(C(=O)c1ccccc1OC)c1cc2c(cc1N1CCNC[C@H]1C)n(C)c(=O)n2C`, the compound was called inactive in assay [1], in assay [2], in assay [3], in assay [4] and in assay [5].
As for `CN(C)C/C=C/C(=O)Nc1ccc(C(=O)N2CCC[C@@H](Nc3ncc(Cl)c(-c4c[nH]c5ccccc45)n3)C2)cc1`, the AC50 in assay [1] was 590 nM (active); in assay [2], 295 nM (active); in assay [3], 235 nM (active); in assay [4] it was 332 nM (active). The IC50 in assay [5] was 833 nM (active).
With `O=C(CCCc1ccc2cccnc2n1)NCc1cc(-c2ccc(F)c(C(F)(F)F)c2)no1`, the compound was called inactive in assay [1], in assay [2], in assay [3], in assay [4] and in assay [5].
Consider `CNC(=O)c1ccccc1Nc1nc(Nc2ccc3c(c2OC)CCC[C@@H](N2CCN(CCO)CC2)C3)ncc1Cl`, for which the AC50 in assay [1] was 2350 nM (active); in assay [2], 1480 nM (active); in assay [3] it was 833 nM (active); in assay [4], 5900 nM (active). In assay [5], the IC50 is 11800 nM (active).

Source of the values: PubChem BioAssay.
